# Measured values published in PubChem BioAssay.
# Calls of active or inactive are those of the source.
# How the values were obtained:
# [1] = test system: Human papillomavirus type 1a protein E7 (residues 44-93); assay: small molecules binding HPV E7 44-93 – biochemical, small-molecule microarray, residues 44-93, 635 nm fluorescence, primary screen (AID 1108); settings: fluorescence 635 nm, higher = more signal;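 further: E7 fragment applied at 1 µg/mL in TBST for 1 h at 4 C; score combines spot fluorescence with its signal to noise ratio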
# [2] = hepatitis C replication reporter changes, two-sided – Huh7 cells, luciferase reporter, HCV replication inhibitor project, primary screen (AID 1109); settings: Huh7 HCV replicon luciferase reporter, 48 h; higher = more signal;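 further: huh7 hepatoma cells harbouring a luciferase neomycin HCV replicon reporter; luciferase luminescence as measure of HCV replicon replication; test concentration not given here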
# [3] = target: Left-right determination factor 2 (Homo sapiens) (UniProt O00292); assay: small molecules binding LEFTY2 protein – biochemical, small-molecule microarray, 635 nm fluorescence scan, primary screen (AID 1110); settings: higher = more signal
# [4] = target: Calmodulin-1 (Homo sapiens) (UniProt P0DP23); assay: small molecules binding calmodulin-1 with EGTA – biochemical, small-molecule microarray, Cy5-labelled CALM1, profiling panel (AID 1111); settings: Cy5-CALM1 binding fluorescence, higher = more signal;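 further: labelled calmodulin applied in Tris saline Tween buffer holding calcium plus EGTA and DTT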
# [5] = target: Calmodulin-1 (Homo sapiens) (UniProt P0DP23); assay: small molecules binding Ca-loaded calmodulin-1 – biochemical, small-molecule microarray, Cy5-labelled CALM1, plus calcium, artefact control for SMM control-protein annotation, profiling panel (AID 1112); settings: Cy5-CALM1 binding fluorescence, higher = more signal;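 further: score merges spot fluorescence with signal to noise from triplicate slides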
# [6] = probe aWnt5a binding to arrayed compounds – biochemical, biotinylated probe, 635/667 nm fluorescence, primary screen (AID 1113); settings: small-molecule microarray, higher = more signal;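 further: score merges 667 nm fluorescence intensity with signal-to-noise per printed feature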
# [7] = probe aShh binding to arrayed compounds – biochemical, biotinylated probe, 635/667 nm fluorescence, primary screen (AID 1114); settings: small-molecule microarray, higher = more signal;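 further: probe is biotin-labelled aShh protein from a stem cell growth factor screen; measures binding of labelled protein to compounds printed on the slide; score merges feature fluorescence at 667 nm with signal-to-noise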
# [8] = probe aNog binding to arrayed compounds – biochemical, biotinylated probe, 635/667 nm fluorescence, primary screen (AID 1115); settings: small-molecule microarray, higher = more signal;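 further: probe is biotinylated aNog protein used at 0.15 µg/mL for 1 h at 4 C; z-score combines 667 nm fluorescence of each spot with its signal to noise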
# [9] = target: Torsin-1A-interacting protein 1 (Homo sapiens) (UniProt Q5JTV8); assay: compound microarray binding of lysate hLAP1 – cell lysate, small-molecule microarray, COS7 lysate, 635/667 nm fluorescence, primary screen (AID 1116); settings: 635 nm fluorescence, higher = more signal
# [10] = target: Alpha-bungarotoxin (Bungarus multicinctus) (UniProt P60615); assay: compounds binding labelled alpha-BTX control protein – biochemical, small-molecule microarray, Alexa647 label, 635/667 nm fluorescence, artefact control for SMM control protein annotation, profiling panel (AID 1117); settings: alpha-BTX-A647 binding fluorescence, higher = more signal
# Albumin (Bos taurus) = Albumin (Bos taurus) (UniProt P02769); assay: compounds binding labelled BSA control protein – biochemical, small-molecule microarray, Alexa647 label, 635/667 nm fluorescence, artefact control for SMM control protein annotation, profiling panel (AID 1118); settings: BSA-A647 binding, fluorescence 635 nm, higher = more signal;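 further: score merges 667 nm emission intensity and signal-to-noise per printed compound spot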
# [11] = probe aXIP binding to arrayed compounds – biochemical, NeuroSMM set, 635/667 nm fluorescence, primary screen (AID 1119); settings: small-molecule microarray, higher = more signal, called active from +8 up or from −8 down;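 further: probe is the protein aXip251-270 applied at 1 µg/mL to compound-printed slides; binding of probe to printed compounds measured as 667 nm fluorescence plus signal to noise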
# [12] = probe aNOTCH3 binding on compound microarray – biochemical, small-molecule microarray, 635/667 nm fluorescence, primary screen (AID 1120); settings: higher = more signal;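 further: probe is a biotin-tagged antibody raised against NOTCH3 rather than NOTCH3 protein; score merges spot fluorescence near 667 nm with spot signal to noise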
# [13] = probe aNOTCH2 binding on compound microarray – biochemical, small-molecule microarray, 635/667 nm fluorescence, primary screen (AID 1121); settings: higher = more signal;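 further: score merges feature fluorescence read at 667 nm with its signal to noise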
# [14] = target: Carbonic anhydrase 2 (Homo sapiens) (UniProt P00918); assay: compounds binding carbonic anhydrase 2 – biochemical, small-molecule microarray, Alexa647-labelled CAII, profiling panel (AID 1122); settings: CAII-A647 binding fluorescence, higher = more signal
# [15] = COS7 lysate on small-molecule microarray, probe aHis, 635 nm (AID 1123); settings: COS7 cell lysate, fluorescence, higher = more signal;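 further: z-score combines 667nm fluorescence intensity with signal-to-noise per printed compound spot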
# [16] = probe aLAP1 signal on lysate-treated microarray – cell lysate, small-molecule microarray, COS7 lysate, primary screen (AID 1124); settings: probe aLAP1, fluorescence, higher = more signal;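 further: lysate comes from COS7 cells expressing LAP1 and is applied at 0.3 µg/mL; score merges spot fluorescence near 667 nm with signal-to-noise over triplicate slides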
# Sam68 (KHDRBS1) = assay: compounds binding KHDRBS1 protein – biochemical, small-molecule microarray, 635 nm fluorescence, primary screen (AID 1125); settings: higher = more signal;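 further: score merges 667 nm channel intensity with signal to noise over triplicate slides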
# [17] = test system: Chordin-like protein 2 (CHRDL2); assay: compounds binding chordin-like 2 – biochemical, small-molecule microarray, 635 nm fluorescence, primary screen (AID 1126); settings: fluorescence 635 nm, higher = more signal;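 further: printed compound slides probed with Chrdl2 protein at 4 µg/mL for 1 h at 4 C; score merges 667 nm emission intensity with signal to noise over three replicate slides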
# [18] = target: Concanavalin-A (Canavalia ensiformis) (UniProt P02866); assay: compounds binding concanavalin A lectin – biochemical, small-molecule microarray, Alexa647 label, 635 nm, artefact control for SMM control protein annotation, primary screen (AID 1127); settings: ConA-A647 binding fluorescence, higher = more signal;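 further: z combines 667 nm emission intensity with signal-to-noise across three replicate slides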
# Concanavalin-A (Canavalia ensiformis), sequence (P02866 whole entry, looked up): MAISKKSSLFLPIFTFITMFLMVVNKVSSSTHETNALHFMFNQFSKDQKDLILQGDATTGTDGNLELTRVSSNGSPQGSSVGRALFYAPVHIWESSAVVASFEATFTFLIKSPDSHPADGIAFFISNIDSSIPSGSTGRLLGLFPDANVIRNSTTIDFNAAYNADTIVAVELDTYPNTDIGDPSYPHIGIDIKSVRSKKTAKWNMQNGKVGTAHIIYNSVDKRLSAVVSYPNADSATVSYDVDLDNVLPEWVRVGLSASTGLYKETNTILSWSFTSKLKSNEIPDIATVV
# Left-right determination factor 2 (Homo sapiens), sequence (O00292 whole entry, looked up): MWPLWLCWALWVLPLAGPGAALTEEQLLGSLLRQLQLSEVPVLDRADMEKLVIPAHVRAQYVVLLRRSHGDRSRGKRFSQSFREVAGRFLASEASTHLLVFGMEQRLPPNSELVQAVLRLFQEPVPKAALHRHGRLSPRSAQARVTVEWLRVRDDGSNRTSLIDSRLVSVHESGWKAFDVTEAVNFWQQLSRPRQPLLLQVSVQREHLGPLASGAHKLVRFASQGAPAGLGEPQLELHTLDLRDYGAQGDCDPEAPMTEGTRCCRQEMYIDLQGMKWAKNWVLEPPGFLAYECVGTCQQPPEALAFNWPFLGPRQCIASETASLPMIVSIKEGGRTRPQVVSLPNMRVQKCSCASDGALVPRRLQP
# Alpha-bungarotoxin (Bungarus multicinctus), sequence (P60615 whole entry, looked up): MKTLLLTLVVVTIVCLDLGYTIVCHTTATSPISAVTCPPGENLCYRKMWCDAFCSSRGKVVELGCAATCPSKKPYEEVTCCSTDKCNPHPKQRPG
# Torsin-1A-interacting protein 1 (Homo sapiens), sequence (Q5JTV8 whole entry, looked up): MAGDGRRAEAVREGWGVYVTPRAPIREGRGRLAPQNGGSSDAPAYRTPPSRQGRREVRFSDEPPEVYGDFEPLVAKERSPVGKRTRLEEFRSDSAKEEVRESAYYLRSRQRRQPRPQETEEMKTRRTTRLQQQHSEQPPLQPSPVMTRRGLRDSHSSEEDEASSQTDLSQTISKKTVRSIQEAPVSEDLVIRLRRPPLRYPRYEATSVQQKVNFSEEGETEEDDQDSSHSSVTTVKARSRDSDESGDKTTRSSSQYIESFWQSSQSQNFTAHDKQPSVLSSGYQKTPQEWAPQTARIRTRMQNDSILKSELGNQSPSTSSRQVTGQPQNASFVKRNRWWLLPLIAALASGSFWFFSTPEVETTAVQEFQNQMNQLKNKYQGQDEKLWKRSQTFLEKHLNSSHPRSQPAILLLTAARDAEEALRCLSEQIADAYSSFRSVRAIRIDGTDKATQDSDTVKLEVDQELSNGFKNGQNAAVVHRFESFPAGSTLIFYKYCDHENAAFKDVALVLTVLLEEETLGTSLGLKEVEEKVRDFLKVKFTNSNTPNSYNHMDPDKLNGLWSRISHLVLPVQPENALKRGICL
# Albumin (Bos taurus), sequence (P02769 whole entry, looked up): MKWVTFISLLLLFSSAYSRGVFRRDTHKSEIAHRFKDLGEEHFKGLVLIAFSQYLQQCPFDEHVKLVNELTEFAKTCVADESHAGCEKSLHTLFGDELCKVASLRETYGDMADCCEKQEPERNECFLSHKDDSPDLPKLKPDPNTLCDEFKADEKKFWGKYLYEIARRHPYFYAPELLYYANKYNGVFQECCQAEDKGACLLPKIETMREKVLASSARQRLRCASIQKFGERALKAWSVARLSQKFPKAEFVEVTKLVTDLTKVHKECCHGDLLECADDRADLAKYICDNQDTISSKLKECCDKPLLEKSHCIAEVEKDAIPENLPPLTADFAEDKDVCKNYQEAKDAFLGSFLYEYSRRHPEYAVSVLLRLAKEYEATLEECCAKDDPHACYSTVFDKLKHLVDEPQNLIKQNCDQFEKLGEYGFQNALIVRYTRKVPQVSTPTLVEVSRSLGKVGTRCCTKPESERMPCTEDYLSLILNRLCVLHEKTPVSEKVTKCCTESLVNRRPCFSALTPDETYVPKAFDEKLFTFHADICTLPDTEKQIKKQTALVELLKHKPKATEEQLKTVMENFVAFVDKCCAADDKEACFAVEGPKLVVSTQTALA
SMILES,composite z-score [1],z-score [2],composite z-score [3],composite z-score [4],composite z-score [5],composite z-score [6],composite z-score [7],composite z-score [8],composite z-score [9],composite z-score [10],composite z-score (Albumin (Bos taurus)),composite Z-score [11],composite z-score [12],composite z-score [13],composite z-score [14],composite z-score [15],composite z-score [16],composite z-score (Sam68 (KHDRBS1)),composite z-score [17],composite z-score [18]
O=C1C2C=CC(C(O)c3ccccc3)N(Nc3ccccc3F)C2C(=O)N1c1ccccc1 (stereo not given),0.188,-0.384,-0.0935,0.0824,-0.537,-0.15,-0.0626,-0.341,0.178,0.204,0.571,-0.158 (inactive),-0.0879,-0.126,0.811,0.737,0.34,0.246,0.18,0.532
CCOC(=O)C[C@H]1[C@H](OC(=O)c2ccccc2-c2ccccc2)[C@@H](NC(=O)C2CCCCC2)c2cc(OCCCO)ccc2N1C(=O)Cc1ccc(OC)cc1,-0.312,-1.44,-0.0221,-0.0561,-0.326,-0.12,-0.2,-0.136,0.3,-0.0654,0.0179,-0.483 (inactive),-0.046,-0.122,0.0935,0.0644,0.0035,-0.0019,-0.292,0.0384
COCCCNC(=O)[C@@]1(Cc2ccccc2N=[N+]=[N-])COC(c2ccc(OCCCO)cc2)=N1,1.44,-0.899,0.185,1.43,0.414,0.0165,0.284,0.747,2,2.18,0.538,0.889 (inactive),0.125,-0.0928,0.31,2.27,0.398,1.05,-0.938,1.1
COC(=O)[C@@]1(Cc2ccc(F)cc2)[C@H]2c3cc(C(=O)N4CCCC4)n(CCc4ccc(O)c(O)c4)c3C[C@H]2CN1C(=O)c1ccccc1,-0.369,-1.79,-0.772,0.765,0.694,0.752,2.04,2.27,0.661,-0.125,0.601,0.41 (inactive),1.26,0.89,0.83,1.83,0.543,-1.03,-0.113,-0.697
COCCOC(=O)N1C(=O)[C@@]2(c3cc(C#CC4=CCCCC4)ccc31)[C@H](c1ccc(OCCO)cc1)N1[C@H](c3ccccc3)[C@H](c3ccccc3)OC(=O)[C@H]1[C@@H]2C(=O)NC[C@H](O)c1ccccc1,1.33,-1.88,0.958,0.868,0.458,-0.0297,0.107,0.802,1.06,1.19,-0.298,0.193 (inactive),0.164,0.0629,0.326,1.22,0.875,1.31,1.41,1.12
COC(=O)CCCCCCC(=O)Nc1ccc(NC(=O)CCCC[P+](c2ccccc2)(c2ccccc2)c2ccccc2)cc1,-0.0924,0.319,0.749,-0.0302,-0.516,-0.0751,-0.147,-0.209,0.533,-0.573,-0.637,0.0895 (inactive),0.116,-0.134,-0.281,-0.478,0.116,0.559,1.26,0.0666
C=C(C(=O)CC[C@@H](OC(C)=O)c1ccc(CO)o1)C(C)C,-0.306,-1.25,0.13,-0.299,-0.89,-0.1,0.213,0.149,1.73,0.844,-0.307,1.58 (inactive),0.706,-0.0911,0.846,0.445,0.119,0.285,0.8,0.771
CC(C)N1CC=CC23O[C@@H]4C=CCOC(=O)[C@@H]4[C@H]2C(=O)N(CCCO)[C@@H]3C1=O (stereo not given in full),1.49,-0.223,-0.932,-0.373,0.731,-0.18,-0.123,-0.196,1.47,-0.381,1.05,2.17 (inactive),-0.145,-0.118,0.863,2.76,0.633,0.234,-0.73,0.234
C=CCC(OC(C)=O)[C@@H]1[C@@H](N(Cc2ccc(-c3cccc(C(F)(F)F)c3)o2)C(=O)c2ccc(C)cc2)c2cc(OCCCO)ccc2N1C(=O)c1ccc2ccccc2c1 (stereo not given in full),-0.191,-0.471,-0.0584,-0.287,-0.208,0.0433,-0.221,-0.347,-0.048,-0.0213,0.149,-0.0045 (inactive),-0.0377,-0.14,0.151,0.387,-0.0397,-0.285,0.287,0.0961
C[C@]1(C(=O)NC2CC2)c2ccccc2C(=O)N(Cc2ccccc2)[C@H]1c1ccc(CO)cc1,-0.614,-0.582,-1.25,-0.875,-0.629,-0.148,-0.352,0.113,-0.0199,-1.02,-1.91,-0.504 (inactive),-0.337,-0.105,0.168,-0.163,0.11,-0.958,-0.771,-1.21
Cc1ccc(S[C@]2(C(=O)NCC(F)(F)F)CC(=O)N(C3CCCCC3)[C@@H]2c2ccc(CO)cc2I)cc1,1.42,-2.3,0.394,1.01,-0.077,-0.122,0.184,-0.422,0.958,0.587,0.488,-0.132 (inactive),-0.046,-0.108,0.369,2.01,0.159,1.3,0.0471,0.955
O=C1OCCC=C[C@H]2OC34C=CCN(Cn5nnc6ccccc65)C(=O)[C@H]3N(CCCCCCO)C(=O)[C@@H]4C12 (stereo not given in full),-0.607,0.333,-1.51,-0.204,0.646,-0.208,-0.179,-0.142,-0.0637,-1.27,-0.587,0.688 (inactive),-0.429,-0.0532,0.875,-0.591,0.755,-0.365,-1.31,-0.718
